# Results as given in PubChem BioAssay (NCATS).
# Results filed as inconclusive are left out. Active and inactive are the calls of the source. Calls follow the shape of the dose curve; as a rule, active = well fitted inhibition curve with a large enough effect in the repeat runs; inconclusive = weak or mixed curves; inactive = no such curve, though single readings can be large or run the other way. *1 amine or outer side, *2 acyl side, *3 side chain or, on linkers, in order; H or OH if unused. Where a SMILES comes first, the peptide text is derived from it. Bridges are numbered along the chain shown (N, C = ends). [ ]: non-standard residue; d: D form. The star is where a group is joined. ξ: configuration not given here. X10 = NC1=NCCC(C(N[*:1])C(=O)[*:2])N1; ΔAla(3-NHCONH2) = NC(=O)NC=C(N)C(=O)O; ξβ3hOrn = NCCCC(N)CC(=O)*; Dap = NC[CH](N)C(=O)O
# Biological target: Cytochrome P450 2C9 (Homo sapiens) (UniProt P11712)
# Test: Cytochrome P450 family 2 subfamily C member 9 (CYP2C9) small molecule antagonists: luciferase biochemical (cell-free) qHTS assay (AID 1645842); also: nearly all actives have a fitted effect of over 55% in size
# Conditions: P450-Glo CYP2C9 enzyme assay, luciferin luminescence; series mostly up to 57.4 µM; activity change, negative = inhibition: at the top concentration
# Method: National Center for Advancing Translational Sciences [NCATS] Assay Overview: Cytochrome P450 (CYP) enzymes are membrane-bound hemeproteins that play a key role in metabolism of drugs and xenobiotics. Assaying the effect of chemicals on CYP isozymes is useful to minimize the adverse drug reactions and toxicities in drug development process. Chemical compounds were tested for their effect on CYP enzyme activities by using P450-Glo (TM) screening systems (Promega Corporation, Madison, WI). These systems provide a luminescent method containing proluciferin substrates and are converted to luciferin products by CYP isozymes. The luciferin products formed are detected with a luciferin detection reagent, and the amount of light produced is proportional to CYP activity. P450-Glo (TM) CYP2C9 screening system (Catalog. No. V9790) was used to detect the compounds that interfere in CYP2C9 activity.
# Assay Protocol Summary: Two ul of enzyme-substrate mix supplemented with 0.4% Bovine Serum Albumin was dispensed into medium binding white/solid 1536-well plates (Greiner Bio-One North America Inc., Monroe, NC) using a Flying Reagent Dispenser (FRD, Aurora Discovery, San Diego, CA). […] The assay plates were incubated at room temperature for 10 min. Then 2 ul of NADPH regeneration solution was added to each well of the assay plates using an FRD and incubated at 37C for 1 h. The reaction was stopped by adding 4 ul of detection reagent using an FRD and after 20 min incubation at room temperature, the luminescence signal was measured using a ViewLux plate reader (Perkin Elmer, Shelton, CT). Data were expressed as relative luminescence units.
# % is scaled to controls: 0 for no effect and ±100 for the full control effect; potency is read from the fitted curve at half-maximal effect.
# Cytochrome P450 2C9 (Homo sapiens), sequence (P11712 whole entry, looked up): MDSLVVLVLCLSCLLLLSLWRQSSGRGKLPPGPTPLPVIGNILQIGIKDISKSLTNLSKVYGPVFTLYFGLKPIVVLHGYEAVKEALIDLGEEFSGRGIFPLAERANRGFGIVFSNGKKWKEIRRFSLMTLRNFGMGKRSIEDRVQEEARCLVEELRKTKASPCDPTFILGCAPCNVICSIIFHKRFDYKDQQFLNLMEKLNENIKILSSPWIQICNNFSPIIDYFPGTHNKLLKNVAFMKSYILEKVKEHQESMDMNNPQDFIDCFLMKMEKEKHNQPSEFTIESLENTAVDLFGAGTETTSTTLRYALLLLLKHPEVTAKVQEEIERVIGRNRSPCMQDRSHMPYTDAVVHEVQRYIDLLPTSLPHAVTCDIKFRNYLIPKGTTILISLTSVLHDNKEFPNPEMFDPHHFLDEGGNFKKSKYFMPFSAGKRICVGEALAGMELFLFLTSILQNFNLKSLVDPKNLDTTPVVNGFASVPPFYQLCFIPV
SMILES,"activity change, negative = inhibition",Potency
N#Cc1cc(NC(=O)C(=O)O)c(Cl)c(NC(=O)C(=O)O)c1,11.6% (inactive),
CN1CCC(Nc2ncc3ncnc(Nc4ccc(F)c(Cl)c4)c3n2)CC1,8.48% (inactive),
NCCCC(N)CC(=O)NCC1NC(=O)C(CO)NC(=O)C(N)CNC(=O)C(C2CCN=C(N)N2)NC(=O)C(=CNC(N)=O)NC1=O (stereo not drawn) (H-[Dap]S[Dap](ξβ3hOrn)[ΔAla(3-NHCONH2)][X10]; lactam 1-C; configuration not given here),7.44% [at 0.91 µM] (inactive),
Cc1ccc(C(=O)C(=O)O)cc1C,-10.1% (inactive),
O=C1CC(c2ccc(Cl)cc2)CC(=O)N1,13.7% (inactive),
CCCCCOc1ccc(C2SC(=O)NC2=O)cc1OCC (stereo not given),,7.76 µM (active)
O=C(O)c1[nH]n(-c2ccc(S(=O)(=O)O)cc2)c(=O)c1N=Nc1ccc(S(=O)(=O)O)cc1,-20% (inactive),
N#C/C(=C1/SC[C@@H](c2ccc(Cl)cc2Cl)S1)n1ccnc1,,0.436 µM (active)
NS(=O)(=O)c1ccc(N2CCCCS2(=O)=O)cc1,0.505% (inactive),
CCN(CC)CC(=O)OCC(=O)[C@@]1(O)CC[C@H]2[C@@H]3CCC4=CC(=O)CC[C@]4(C)[C@H]3[C@@H](O)C[C@@]21C,-18.9% (inactive),
CN1CCN(N)CC1,7.1% (inactive),
COc1ccc(/C(C)=C/C(=O)O)c(OC)c1,10.7% (inactive),
CCCc1ncc(C(=O)O)s1,7.94% (inactive),
COc1c(N2C[C@@H]3CCCN[C@@H]3C2)c(F)cc2c(=O)c(C(=O)O)cn(C3CC3)c12,7.69% (inactive),
O=c1[nH]c(=O)n([C@H]2O[C@H](CO)[C@@H](O)[C@@H]2O)cc1/C=C\Br,-1.55% (inactive),
O=C1CC2(CCCC2)CC(=O)N1,17.4% (inactive),
O=C1CC2(CCCC2)CC(=O)N1CCNCC1COc2ccccc2O1 (stereo not given),-18.7% (inactive),
CC(C)OP(=O)(CP(=O)(OC(C)C)OC(C)C)OC(C)C,-9.62% (inactive),
O=C(O)[C@@H](O)[C@H](O)[C@H](O)[C@@H](O)C(=O)O,5.37% (inactive),
CC(C)(C)C(O)/C=C/c1ccc2c(c1)OCO2 (stereo not given),,3.09 µM (active)

SMILES,"activity change, negative = inhibition",Potency
O=C1CCCc2c(O)cccc21,35.8% (inactive),
CCN1C(=O)c2ccccc2C1Nc1ccc(OCCN2CCCCC2)cc1 (stereo not given),6.75% (inactive),
CC(=O)OC/C=C(C)/C=C/C=C(C)/C=C/C1=C(C)CCCC1(C)C,,15.5 µM (active)
CC(C)C(=O)OCc1cccc(OC(=O)[C@@H]2N3C(=O)[C@@H](NC(=O)Cc4ccccc4)[C@H]3SC2(C)C)c1,,24.5 µM (active)
O=C(O)Cc1ccc(OCCNC[C@H](O)c2ccccc2)cc1,5.5% (inactive),
CCOc1ccccc1OCC1CNCCO1 (stereo not given),4.01% (inactive),
CCCC(CCC)(C(=O)OCC)C(=O)OCC,-5.04% (inactive),
COc1cc(C(=O)NC2CCCNC2)cc(OC)c1OC (stereo not given),4.27% (inactive),
CCCCN(CCCC)C(C(N)=O)c1ccc(OC)cc1 (stereo not given),-21.1% (inactive),
CC[N+]1(CC)CCC(=C(c2ccccc2)c2ccccc2)C1C (stereo not given),11.6% (inactive),
CC(=O)N[C@@H](CCC(N)=O)C(=O)O,-0.311% (inactive),
CCCCCCCC(=O)[O-].CCCCCCCC(=O)[O-].[Zn+2],0.891% (inactive),
O=C(O)/C=C(\CC(=O)O)C(=O)O,7.87% (inactive),
CCOC(=O)CN1CCCC1=O,2.32% (inactive),
c1ccc2occc2c1,4.52% [at 115 µM] (inactive),
C[C@@H](C1=C(CCN(C)C)Cc2ccccc21)c1ccccn1,-0.511% (inactive),
CCC(CN)=C(c1ccccc1)c1ccccc1,,11.5 µM (active)
CCCCN(CCN(CCCC)C(=O)N1CCOCC1)C(=O)N1CCOCC1,-1.07% (inactive),
CN(C)CCN1CCN(c2cccc(Cl)c2)C1=O,0.969% (inactive),
COC(=O)c1cc(Cl)ccc1NS(=O)(=O)C(F)(F)F,9.26% (inactive),
